Results filed as inconclusive are left out. The source made the active and inactive calls. Unless noted, the call rests on the fitted dose curve.
How the values were obtained:
[1] = Validation screen for inhibitors of Lassa infection (AID 463096)
[2] = Inducers of the Endoplasmic Reticulum Stress Response (ERSR) in human glioma: Validation (AID 504836; active means well fitted curve in the direction sought with a large enough effect)
How it was run: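 Stably transfected U87-MG glioma cells carrying a GRP78-based luciferase sensor; 16 h compound incubation. Luminescence end-point read 10 min after Bright-Glo addition at room temperature.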

[3] = qHTS for Inhibitors of the Functional Ribonucleoprotein Complex (vRNP) of Lassa (LASV) Arenavirus: LASV Primary Screen - GLuc reporter signal (AID 1347082; calls by dose curve; tested in HEK293 reporter line; further: series mostly up to about 57 µM; nearly all actives have a fitted effect of over 60% in size)
[4] = qHTS for Inhibitors of the Functional Ribonucleoprotein Complex (vRNP) of Lassa (LASV) Arenavirus: Viability assay - alamar blue signal for LASV Primary Screen (AID 1347083; calls by dose curve; tested in HEK293 reporter line; further: series mostly up to about 57 µM; nearly all actives have a fitted effect of over 80% in size)
[5] = qHTS for Inhibitors of the Functional Ribonucleoprotein Complex (vRNP) of Lymphocytic Choriomeningitis Arenaviruses (LCMV): Viability assay - alamar blue signal for LCMV Primary Screen (AID 1347085; calls by dose curve; tested in HEK293 reporter line; further: series mostly up to about 57 µM; nearly all actives have a fitted effect of over 80% in size)
[6] = target: Nucleoprotein (Lymphocytic choriomeningitis virus (strain Armstrong)) (UniProt P09992); assay: qHTS for Inhibitors of the Functional Ribonucleoprotein Complex (vRNP) of Lymphocytic Choriomeningitis Arenaviruses (LCMV): LCMV Primary Screen - GLuc reporter signal (AID 1347086); further: series mostly up to about 57 µM; nearly all actives have a fitted effect of over 70% in size
Sequence of Nucleoprotein (Lymphocytic choriomeningitis virus (strain Armstrong)) (P09992 whole entry, looked up): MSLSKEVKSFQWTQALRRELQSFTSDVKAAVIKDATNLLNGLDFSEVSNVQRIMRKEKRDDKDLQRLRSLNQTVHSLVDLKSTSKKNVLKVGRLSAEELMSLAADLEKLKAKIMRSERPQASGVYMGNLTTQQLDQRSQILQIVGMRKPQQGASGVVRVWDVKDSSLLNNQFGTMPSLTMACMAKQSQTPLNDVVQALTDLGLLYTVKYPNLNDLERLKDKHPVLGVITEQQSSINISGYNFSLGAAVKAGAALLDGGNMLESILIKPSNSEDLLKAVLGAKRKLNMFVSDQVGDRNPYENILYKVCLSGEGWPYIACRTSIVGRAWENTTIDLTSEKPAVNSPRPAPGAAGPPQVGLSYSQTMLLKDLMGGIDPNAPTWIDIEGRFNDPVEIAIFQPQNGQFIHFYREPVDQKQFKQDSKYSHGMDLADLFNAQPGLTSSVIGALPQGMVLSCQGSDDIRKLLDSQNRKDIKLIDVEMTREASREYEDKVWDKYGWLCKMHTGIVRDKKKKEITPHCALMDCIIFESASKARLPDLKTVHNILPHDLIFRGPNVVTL

Measured: Potency

COC1(C2=NCCN2)COc2ccccc2O1 (stereo unspecified)
inactive: all assays above

Cc1cccc(C2CN(C)CCc3c2cc(O)c(O)c3Cl)c1 (stereo unspecified)
inactive: all assays above

CC1=C(C(=O)O)N2C(=O)[C@@H](NC(=O)C(N)c3ccccc3)[C@H]2SC1 (stereo partly specified)
inactive: all assays above

N=S(=O)(O)Cc1noc2ccccc12
inactive: all assays above

O=C(O)c1cc(=O)c2c(Cl)cc(Cl)cc2[nH]1
inactive: all assays above

c1ccc(C2CN3CCSC3=N2)cc1 (stereo unspecified)
inactive: all assays above

From PubChem BioAssay (NCATS)
